Reference: PubChem BioAssay (Tox21)
Values joined by “and” are separate entries in the source; they are usually repeats but may differ in a detail not shown here. Equal entries are not always repeated. The source holds several records for some structures; these can differ, active in one and inactive in another. Active and inactive are the calls of the source. Where a call stands in place of a potency, no number is given. Unless noted, the call rests on the fitted dose curve; in most records, active means well fitted curve in the direction sought with a large enough effect in the repeat runs; inconclusive means weak or mixed curves; inactive means no such curve, though single readings can be large; an effect the other way counts as inactive or inconclusive.

Experiments:
[1] = qHTS assay to identify small molecule antagonists of the glucocorticoid receptor (GR) signaling pathway - cell viability counter screen (AID 720693); further: nearly all actives have a fitted effect of over 55% in size
[2] = qHTS assay for identifying genotoxic compounds that show differential cytotoxicity against isogenic chicken DT40 cell lines with known DNA damage response pathways - wild type cell line (AID 743012); further: nearly all actives have a fitted effect of over 60% in size; further: potency means the concentration at half of the fitted maximal effect
Outline: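 Viability of DNA repair-proficient chicken DT40 cells was assessed by CellTiter-Glo luminescence following 40 h compound exposure at 37 C/5% CO2.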

[3] = qHTS assay for identifying genotoxic compounds that show differential cytotoxicity against isogenic chicken DT40 cell lines with known DNA damage response pathways - Rev3 mutant cell line (AID 743014); further: nearly all actives have a fitted effect of over 55% in size; further: potency means the concentration at half of the fitted maximal effect
[4] = qHTS assay for identifying genotoxic compounds that show differential cytotoxicity against isogenic chicken DT40 cell lines with known DNA damage response pathways - Rad54/Ku70 mutant cell line (AID 743015); further: nearly all actives have a fitted effect of over 60% in size; further: potency means the concentration at half of the fitted maximal effect
[5] = qHTS assay to identify small molecule antagonists of the androgen receptor (AR) signaling pathway - cell viability counter screen (AID 743033; further: nearly all actives have a fitted effect of over 45% in size)
[6] = qHTS assay to identify small molecule antagonists of the androgen receptor (AR) signaling pathway using the MDA cell line - cell viability counter screen (AID 743041; further: nearly all actives have a fitted effect of over 45% in size; further: potency means the concentration at half of the fitted maximal effect)
Outline: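 Cytotoxicity counter screen: MDA-kb2 AR-luc cells, compound + R1881, 16 h, 37C, 0% CO2; CellTiter-Fluor added at 15.5 h, fluorescence read after 30 min.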

[7] = system: thyroid hormone receptor (rat, GH3 cells); assay: qHTS assay to identify small molecule agonists of the thyroid receptor (TR) signaling pathway (AID 743066; calls by dose curve)
[8] = target: Estrogen receptor (Homo sapiens) (UniProt P03372); assay: qHTS assay to identify small molecule antagonists of the estrogen receptor alpha (ER-alpha) signaling pathway (AID 743069; active means well fitted curve in the direction sought with a large enough effect in the signal ratio in the repeat runs, not every such curve was filed as active; inconclusive means weak or mixed curves, or effect the other way; inactive means no such curve, though single readings can be large or run the other way; the % refers to the signal ratio; further: potency means the concentration at half of the fitted maximal effect)
Outline: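 Beta-lactamase FRET fluorescence is read after 2 hr at room temperature with LiveBLAzer B/G substrate. Before that, ER-alpha-bla HEK293 cells sit 4 hr after plating, then receive compound plus 17beta-estradiol and incubate 18 hr at 37C.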

[9] = qHTS assay to identify small molecule antagonists of the estrogen receptor alpha (ER-alpha) signaling pathway - cell viability counter screen (AID 743074; calls by dose curve;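 further: HEK293 cells carrying ER-alpha-UAS-bla reporter stimulated with 17beta-estradiol; nearly all actives have a fitted effect of over 45% in size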)
[10] = target: Estrogen receptor (Homo sapiens) (UniProt P03372); assay: qHTS assay to identify small molecule agonists of the estrogen receptor alpha (ER-alpha) signaling pathway (AID 743075; calls by dose curve;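 further: HEK293 GripTite cells with ER-alpha and UAS-driven beta-lactamase reporter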)
Aromatase (Homo sapiens) = Aromatase (Homo sapiens) (UniProt P11511); assay: qHTS assay to identify aromatase inhibitors (AID 743083); further: nearly all actives have a fitted effect of over 55% in size; further: potency means the concentration at half of the fitted maximal effect
[11] = qHTS assay to identify small molecule antagonists of the thyroid receptor (TR) signaling pathway (AID 743065); further: nearly all actives have a fitted effect of over 55% in size; further: potency means the concentration at half of the fitted maximal effect
Outline: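 GH3.TRE-Luc rat pituitary cells (two TREs driving luciferase) were dosed with compound, then stimulated with 1 nM T3 (final) for 23.5 h at 37 C. ONE-Glo luminescence was the read-out, with CellTiter-Fluor fluorescence as the cytotoxicity counter-screen.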

[12] = qHTS assay to identify small molecule antagonists of the estrogen receptor alpha (ER-alpha) signaling pathway using the BG1 cell line - cell viability counter screen (AID 743081);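 further: compound given together with 17beta-estradiol as the ER stimulus; series mostly up to about 70 µM; nearly all actives have a fitted effect of over 45% in size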
[13] = qHTS assay to identify small molecule antagonists of the thyroid receptor (TR) signaling pathway - cell viability counter screen (AID 743064); further: nearly all actives have a fitted effect of over 50% in size; further: potency means the concentration at half of the fitted maximal effect
Outline: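 Same-well viability check: GH3.TRE-Luc cells stimulated with 1 nM T3 alongside test compound for 23.5 h, followed by CellTiter-Fluor fluorescence.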

[14] = target: Estrogen receptor (Homo sapiens) (UniProt P03372); assay: qHTS assay to identify small molecule agonists of the estrogen receptor alpha (ER-alpha) signaling pathway using the BG1 cell line (AID 743079); further: nearly all actives have a fitted effect of over 20% in size; further: potency means the concentration at half of the fitted maximal effect
[15] = qHTS assay to identify small molecule antagonists of the estrogen receptor alpha (ER-alpha) signaling pathway using the BG1 cell line (AID 743080; calls by dose curve;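 further: BG1 cells stimulated with 17beta-estradiol alongside compound; series mostly up to about 70 µM; nearly all actives have a fitted effect of over 25% in size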)
Outline: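 Luciferase inhibition measured with ONE-Glo after 30 min at RT in BG1Luc4E2 cells given test compounds and 17beta-estradiol for 21.5 h at 37 C; CellTiter-Fluor viability read in the same wells beforehand.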

Estrogen receptor (Homo sapiens), sequence (P03372 whole entry, looked up): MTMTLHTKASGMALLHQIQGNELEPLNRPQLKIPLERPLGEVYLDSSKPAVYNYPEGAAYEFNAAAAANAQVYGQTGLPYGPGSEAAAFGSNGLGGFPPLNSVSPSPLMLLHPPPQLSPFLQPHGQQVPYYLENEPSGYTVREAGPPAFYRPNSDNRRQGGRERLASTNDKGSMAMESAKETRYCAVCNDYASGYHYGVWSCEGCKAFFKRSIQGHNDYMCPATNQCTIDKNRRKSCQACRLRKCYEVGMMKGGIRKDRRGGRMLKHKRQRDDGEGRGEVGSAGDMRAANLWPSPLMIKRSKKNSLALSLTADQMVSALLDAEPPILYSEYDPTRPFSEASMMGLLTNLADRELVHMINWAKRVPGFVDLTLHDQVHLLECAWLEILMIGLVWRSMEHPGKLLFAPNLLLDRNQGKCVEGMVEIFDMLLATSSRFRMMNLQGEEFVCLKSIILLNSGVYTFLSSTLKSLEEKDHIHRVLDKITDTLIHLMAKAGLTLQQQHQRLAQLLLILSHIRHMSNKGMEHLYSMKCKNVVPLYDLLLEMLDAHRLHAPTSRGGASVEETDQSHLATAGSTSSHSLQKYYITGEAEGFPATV
Aromatase (Homo sapiens), sequence (P11511 whole entry, looked up): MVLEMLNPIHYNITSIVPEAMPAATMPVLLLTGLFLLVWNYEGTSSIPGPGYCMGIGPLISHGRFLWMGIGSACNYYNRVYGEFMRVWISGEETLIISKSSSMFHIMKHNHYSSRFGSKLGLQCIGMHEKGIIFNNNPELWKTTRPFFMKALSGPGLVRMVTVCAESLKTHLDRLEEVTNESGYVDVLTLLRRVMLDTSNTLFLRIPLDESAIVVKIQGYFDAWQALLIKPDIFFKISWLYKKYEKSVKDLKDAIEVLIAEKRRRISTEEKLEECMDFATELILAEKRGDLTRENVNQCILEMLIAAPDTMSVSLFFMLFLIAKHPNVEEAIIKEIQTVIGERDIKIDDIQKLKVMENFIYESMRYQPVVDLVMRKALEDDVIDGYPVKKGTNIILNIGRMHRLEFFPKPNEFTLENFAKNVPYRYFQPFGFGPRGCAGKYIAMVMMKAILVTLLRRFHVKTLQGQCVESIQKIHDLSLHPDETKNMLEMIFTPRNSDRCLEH

Compound | Potency [1] | Potency [2] | Potency [3] | Potency [4] | Potency [5] | Potency [6] | Potency [7] | Potency [8] | Potency [9] | Potency [10] | Potency (Aromatase (Homo sapiens)) | Potency [11] | Potency [12] | Potency [13] | Potency [14] | Potency [15]
CCCCc1c(C)nc(NCC)nc1OS(=O)(=O)N(C)C | inactive | 15.4 µM (active) | 19.3 µM (active) | 15.4 µM (active) | inactive | inactive | inactive | inactive | inactive | inactive | inactive | – | – | – | – | –
C#CCOC(C(=O)OCCN(C)C)(c1ccccc1)c1ccccc1 | inactive | inactive | inactive | inactive | inactive | inactive | inactive | – | inactive | – | inactive | inactive | inactive | – | – | –
ClCCCCBr | inactive | inactive | inactive | inactive | inactive | inactive | – | – | inactive | – | inactive | – | inactive | inactive | – | –
O=C(O)CC(Cl)C(=O)O (configuration not stated) | inactive | inactive | inactive | inactive | inactive | inactive | – | – | inactive | – | inactive | – | inactive | inactive | – | –
C=CCC1([C@H](C)CCC)C(=O)NC(=O)NC1=O | inactive | inactive | inactive | inactive | inactive | inactive | inactive | inactive | inactive | inactive | inactive | – | inactive | – | inactive | inactive
[O-][Cl+]O | inactive | inactive | inactive | inactive | inactive | inactive | inactive | inactive | – | inactive | inactive | inactive | inactive | – | inactive | inactive
CCOP(=O)(OCC)Oc1ccc([N+](=O)[O-])cc1 | inactive | inactive | inactive | inactive | inactive | inactive | inactive | – | inactive | – | – | – | inactive | inactive | – | –
CC(c1ccc(O)cc1)(c1ccc(O)cc1)c1ccc(O)cc1 | inactive | 27.3 µM (active) | 38.6 µM (active) | 54.5 µM (active) | inactive | inactive | – | 21.9 µM [inconclusive] (active) | – | – | – | 61.1 µM (active) | inactive | – | 27.3 µM (active) | –
CCC(Cl)CCl (configuration not stated) | inactive | inactive | inactive | inactive | inactive | inactive | inactive | inactive | inactive | inactive | inactive | inactive | inactive | – | inactive | –
O=[N+]([O-])c1cc(C(F)(F)F)cc([N+](=O)[O-])c1Cl | inactive | inactive | inactive | inactive | inactive | 43.5 µM (active) | inactive | – | inactive | inactive | inactive | – | – | – | – | inactive
C=CC(C)=O | inactive | inactive | inactive | inactive | inactive | inactive | – | inactive | inactive | inactive | inactive | – | inactive | inactive | inactive | –
CC(Cl)C(C)Cl (configuration not stated) | inactive | inactive | inactive | inactive | inactive | inactive | inactive | inactive | inactive | inactive | inactive | inactive | inactive | – | inactive | –
C/C=C/C=O | inactive | inactive | inactive | inactive | inactive | inactive | inactive | – | inactive | – | inactive | – | inactive | inactive | – | –
CNC(C)Cc1ccccc1OC (configuration not stated) | inactive | inactive | inactive | inactive | inactive | inactive | inactive | inactive | inactive | inactive | inactive | inactive | inactive | – | inactive | –
CC/C(=N\OC/C=C/Cl)C1=C(O)CC(C2CCOCC2)CC1=O (configuration not stated) | inactive | inactive | inactive | inactive | inactive | inactive | inactive | – | inactive | – | inactive | inactive | inactive | – | – | –
COC(=O)C(Cl)C(=O)OC | inactive | inactive | inactive | inactive | inactive | inactive | inactive | inactive | inactive | inactive | inactive | inactive | inactive | – | inactive | –
C=CC(=O)OCC(C)O (configuration not stated) | inactive | inactive | inactive | inactive | inactive | inactive | inactive | inactive | – | – | – | – | inactive | inactive | inactive | inactive
N#Cc1ccc(Cl)cc1 | inactive | inactive | inactive | inactive | inactive | inactive | – | inactive | – | inactive | inactive | – | inactive | inactive | inactive | inactive
CCC(COC(=O)c1cc(OC)c(OC)c(OC)c1)(c1ccccc1)N(C)C (configuration not stated) | inactive | 5.96 µM (active) | 3.35 µM (active) | 6.68 µM (active) | inactive | inactive | inactive | – | inactive | – | – | – | inactive | inactive | – | –
CCOP(=O)(OCC)O/C(=C/Cl)c1ccc(Cl)cc1Cl | inactive | 11.9 µM (active) and 15.4 µM (active) | 23.7 µM (active) and 27.3 µM (active) | 23.7 µM (active) and 27.3 µM (active) | inactive | inactive | inactive | 21.9 µM [inconclusive] (active) | inactive | inactive | 27.3 µM (active) | 29.8 µM (active) and 61.1 µM (active) | inactive | – | inactive | –
BrCCCCBr | inactive | inactive | inactive | inactive | inactive | inactive | inactive | inactive | inactive | inactive | inactive | inactive | inactive | – | inactive | –
O=S(=O)(Cl)c1ccccc1 | inactive | inactive | inactive | inactive | inactive | inactive | inactive | – | inactive | – | inactive | inactive | inactive | – | – | –
ClCc1ccccc1 | inactive | inactive | inactive | inactive | inactive | inactive | inactive | inactive | inactive | inactive | inactive | – | inactive | – | inactive | inactive
CCOC(=O)CBr | inactive | inactive | inactive | inactive | inactive | inactive | inactive | – | inactive | – | inactive | inactive | inactive | – | – | –
[CH3][Sn]([CH3])([Cl])[Cl] | inactive | 54.5 µM (active) | 62.1 µM (active) and 27.3 µM (active) | 48.6 µM (active) | inactive | inactive | inactive | – | inactive | – | inactive | – | inactive | 55.4 µM (active) and inactive | – | –
